Results: PubChem BioAssay (NCATS)
Records with an inconclusive call do not appear. Entries that show only a call come without a potency. Activity calls are given as the source filed them. Calls come from the whole dose curve; as a rule, active = well fitted inhibition curve with a large enough effect; inconclusive = small, poorly fitted or top-dose-only effect; inactive = flat fitted curve, though single readings scatter.

These molecules were tested against Calcium and integrin-binding protein 1 (Homo sapiens) (UniProt Q99828) (assay: Primary qHTS for Identification of Calcium Integrin Binding Protein 1 (CIB1) Competitor (AID 1508620;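 note: GST tagged CIB1 binding a fluorescein labelled alphaIIb integrin peptide tracer; top concentration of the series differs between compounds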)). Conditions: CIB1-GST / FITC-alphaIIb peptide fluorescence polarization; series mostly up to 114 µM.
Chain of Calcium and integrin-binding protein 1 (Homo sapiens) (Q99828 whole entry, looked up): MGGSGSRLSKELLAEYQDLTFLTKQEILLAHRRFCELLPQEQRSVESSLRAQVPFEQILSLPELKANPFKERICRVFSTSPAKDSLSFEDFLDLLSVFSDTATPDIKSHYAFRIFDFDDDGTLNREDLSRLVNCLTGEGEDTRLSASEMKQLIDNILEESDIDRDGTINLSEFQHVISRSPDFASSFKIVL
In short: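 CIB1-GST (1 uM final) and compound incubated 15 min at room temperature before adding FITC-alphaIIb peptide tracer (100 nM final). Competition for binding read by fluorescence polarization (ex 480, em 540) after another 15 min at room temperature.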

Row | Structure (SMILES) | Potency
1 | COc1ccc(C2Nc3ccccc3C(=O)N2Cc2ccc(C(F)(F)F)o2)cc1COc1c(C)cccc1C (centres undefined) | inactive
2 | N#Cc1c(-c2ccc3c(c2)OCO3)no[n+]1[O-] | inactive
3 | COc1cc(O)c(C(CC(=O)N2CCC[C@@H](C)C2)c2ccc3c(c2)OCO3)c(OC)c1 (some centres undefined) | inactive
4 | NC(=O)C1CCN(c2nc(-c3ccc4occc(=O)c4c3)cs2)CC1 | inactive
5 | N#Cc1c(-c2cccc(C(F)(F)F)c2)no[n+]1[O-] | inactive
6 | Cc1cc(C)nc(NC(=S)N2CCN(c3ccc([N+](=O)[O-])c4cccnc34)CC2)c1 | inactive
7 | CC(=O)NC(c1cccs1)c1cc(F)c2cccnc2c1O (centres undefined) | inactive
8 | Cc1cc2c(s1)c1cnn(Cc3cc(F)c(F)c(F)c3)c(=O)c1n2C | inactive
9 | Cc1ccc(CN(C)c2ncnc3ccc(-c4ccc(CO)o4)cc23)o1 | inactive
10 | COc1ccc(C2Nc3ccccc3C(=O)N2Cc2ccccc2C)cc1COc1ccc(NC(C)=O)cc1 (centres undefined) | inactive
11 | Cc1cc2c(s1)c1cnn(Cc3ccc(Br)cc3F)c(=O)c1n2C | inactive
12 | Oc1ccc(/C=C/c2c(F)cccc2F)c2cccnc12 | inactive
13 | CC(=O)Nc1sc2c(c1-c1ccc(OC(F)(F)F)cc1)CCNC2 | inactive
14 | Cc1nnc(-c2cnn(C)c2N)n1CCCc1cccnc1 | inactive
15 | Fc1cc(Nc2nc(-c3ccncc3)nc3ccccc23)ccc1-c1ccncc1 | inactive
16 | COc1cccc(C2c3c(ncn(-c4cccc(Cl)c4)c3=N)Oc3ccc4ccccc4c32)c1 (centres undefined) | inactive
17 | CCOC(=O)c1nn(-c2ccccc2)c(=O)c2c(N)sc(C)c12 | inactive
18 | Cc1cc(C)nc(NC(=S)N2CCN(c3nccc(C(F)(F)F)n3)CC2)c1 | inactive
19 | CC(C)(C)OC(=O)N1CCN(c2ccc(NCc3ccoc3-c3ccc(C#N)cc3)cc2)CC1 | inactive
20 | Nc1cccc(S(=O)(=O)N2CCN(S(=O)(=O)c3c(F)cccc3F)CC2)c1 | inactive

Row | Structure (SMILES) | Potency
21 | C#Cc1nc(Nc2cccc(Cl)c2)nc(NC2CCCC2)n1 | inactive
22 | CC(=O)c1ccc(N2CCN(C(=O)c3ccc4c(c3)CC(=O)N4)CC2)cc1 | inactive
23 | O=[S+]([O-])(Nc1ccccc1F)c1cccc(NC/C=C/c2ccccc2)c1 | inactive
24 | Cc1cc(C)nc(NC(=S)N2CCN(Cc3cccc4ccccc34)CC2)c1 | inactive
25 | O=C(c1cc2sccc2n1Cc1ccccc1)N(CCc1ccc(O)c(O)c1)Cc1ccccc1 | inactive
26 | COc1ccnc(NC(=S)N2CCN(c3ccc(Cl)cc3Cl)CC2)c1 | inactive
27 | O=C(Nc1ccc(-c2nc3ccccc3[nH]2)cc1)c1ccc2cc[nH]c2c1 | inactive
28 | COc1cccc(C2c3c(ncn(-c4ccccc4Br)c3=N)Oc3ccc4ccccc4c32)c1 (centres undefined) | inactive
29 | N[C@@H](CCC(=O)O)C(=O)Nc1ccc(Cl)cc1C(=O)c1ccc[nH]1 | inactive
30 | COc1ccc(-c2ccc3ncnc(NCc4nc(C)cs4)c3c2)cc1OC | inactive
31 | Cc1cc2c(s1)c1cnn(Cc3ccc(C)c(F)c3F)c(=O)c1n2C | inactive
32 | Oc1ccc(CNc2cc(C(F)(F)F)ccn2)c2cccnc12 | inactive
33 | N#Cc1nc(NCCO)nc(Nc2ccccc2)n1 | inactive
34 | Cc1cc(C)nc(NC(=S)N2CCN(c3nnc(C(F)(F)F)s3)CC2)c1 | inactive
35 | Cc1sc(NC(=O)Cc2ccc3c(c2)OCO3)nc1-c1ccc2c(c1)CCN2C(=O)c1ccccc1Cl | inactive
36 | Cc1cccc(N2CCN(C(=S)Nc3cc(C)ccn3)CC2)c1 | inactive
37 | Cc1cc(C)nc(NC(=S)N2CCN(c3ccc(C(=O)O)cc3)CC2)c1 | inactive
38 | c1ccc(CNCc2nnc(-c3cc4ccccc4[nH]3)s2)cc1 | inactive
39 | O=C(O)c1cccc(-c2cccc(-c3nn4c(=O)cc(N5CCNCC5)nc4s3)c2)c1 | inactive
